# In PubChem BioAssay (NCATS):
# Results filed as inconclusive are left out. Where a call stands in place of a potency, no number is given. Values without a mark were called inactive. Activity calls are given as the source filed them. Calls follow the shape of the dose curve; as a rule, active = well fitted curve in the direction sought with a large enough effect; inconclusive = small, poorly fitted or top-dose-only effect, or another doubt; inactive = no such curve, though single readings can be large; an effect the other way counts as inactive or inconclusive.
# Tests used:
# MCC-26 = assay: qHTS assay to identify novel small-molecules to repurpose for Merkel cell carcinoma treatment (AID 1296009); settings: MCC and control cell lines, CellTiter-Glo viability, 72 h; series mostly up to 46 µM; also: nearly all actives have a fitted effect of over 60% in size
# How it was run: (§1)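 Cell viability, measured as CellTiter-Glo luminescence, was normalized between DMSO and no-cell wells. The cells had been exposed to 8- or 11-point compound dilutions for 72 hr at 37 degree celsius.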
# MKL-1 = assay: as above; settings: MCC and control cell lines, CellTiter-Glo viability, 72 h; series mostly up to 46 µM
# How it was run: as §1
# MKL-2 = assay: as above; settings: MCC and control cell lines, CellTiter-Glo viability, 72 h; series mostly up to 46 µM
# How it was run: as §1
# UISO = assay: as above; settings: MCC and control cell lines, CellTiter-Glo viability, 72 h; series mostly up to 46 µM
# How it was run: as §1
# WaGa = assay: as above; settings: MCC and control cell lines, CellTiter-Glo viability, 72 h; series mostly up to 46 µM
# How it was run: as §1
# C33A = assay: Primary qHTS to identify gynecologic anti-cancer compounds using libraries of approved drugs and bioactive compounds (AID 1345084); settings: Gynecologic cancer cell panel viability, ATPlite luminescence, 48 h; series mostly up to 57.5 µM; also: nearly all actives have a fitted effect of over 55% in size
# How it was run: (§2)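 48 h compound exposure at 37 C, 5% CO2; five-point qHTS. ATPlite luminescence readout of cell ATP.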
# CAOV3 = assay: as above; settings: Gynecologic cancer cell panel viability, ATPlite luminescence, 48 h; series mostly up to 57.5 µM
# How it was run: as §2
# CASKI = assay: as above; settings: Gynecologic cancer cell panel viability, ATPlite luminescence, 48 h; series mostly up to 57.5 µM
# How it was run: as §2
# Es-2 = assay: as above; settings: Gynecologic cancer cell panel viability, ATPlite luminescence, 48 h; series mostly up to 57.5 µM
# How it was run: as §2
# HeLa = assay: as above; settings: Gynecologic cancer cell panel viability, ATPlite luminescence, 48 h; series mostly up to 57.5 µM
# How it was run: as §2
# Hek293T = assay: as above; settings: Gynecologic cancer cell panel viability, ATPlite luminescence, 48 h, control line for the selectivity index; series mostly up to 57.5 µM
# How it was run: as §2
# JEG-3 = assay: as above; settings: Gynecologic cancer cell panel viability, ATPlite luminescence, 48 h; series mostly up to 57.5 µM
# How it was run: as §2
# OV90 = assay: as above; settings: Gynecologic cancer cell panel viability, ATPlite luminescence, 48 h; series mostly up to 57.5 µM
# How it was run: as §2
# PA-1 = assay: as above; settings: Gynecologic cancer cell panel viability, ATPlite luminescence, 48 h; series mostly up to 57.5 µM
# How it was run: as §2
# SKOV3 = assay: as above; settings: Gynecologic cancer cell panel viability, ATPlite luminescence, 48 h; series mostly up to 57.5 µM
# How it was run: as §2
# Tov-21-G = assay: as above; settings: Gynecologic cancer cell panel viability, ATPlite luminescence, 48 h; series mostly up to 57.5 µM
# How it was run: as §2
# Tov112D = assay: as above; settings: Gynecologic cancer cell panel viability, ATPlite luminescence, 48 h; series mostly up to 57.5 µM
# How it was run: as §2
# [1] = Drug repurposing screens with cells derived from glioblastoma tumor samples (AID 1345199); settings: GBM patient neurospheres viability, ATP luminescence, 48 h; also: nearly all actives have a fitted effect of over 40% in size; also: potency is read from the fitted curve at half-maximal effect
# How it was run: (§3)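 Primary testing used CD133+ neurospheres from four GBM patients, seven concentrations, 48 h exposure and ATP-based viability; confirmation added three slower-growing patient lines.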
# astro = assay: as above; settings: viability, ATP luminescence, 48 h; series mostly up to 45.9 µM
# How it was run: as §3
# NIH3T3 = assay: qHTS assay to identify novel small-molecules to repurpose for Merkel cell carcinoma treatment (AID 1296009); settings: MCC and control cell lines, CellTiter-Glo viability, 72 h; at 44.8 µM (top of the series) unless noted; also: nearly all actives have a fitted effect of over 60% in size
# How it was run: as §1
# [2] = at 45.9 µM (top of the series), tumour line B
# [3] = at 46.1 µM (top of the series), tumour line C
# [4] = at 45.9 µM (top of the series), tumour line D
# [5] = at 46 µM (top of the series), tumour line A
# [6] = at 20 µM (top of the series), tumour line C
# [7] = at 21.2 µM (top of the series), tumour line B
# [8] = at 21.2 µM (top of the series), tumour line D
# [9] = at 21.3 µM (top of the series), tumour line A
compound,measurement,setting,value
CCCN1C[C@H](CSC)C[C@@H]2c3cccc4[nH]cc(c34)C[C@H]21,Potency,MCC-26,inactive
same,Potency,MKL-1,inactive
same,Potency,MKL-2,inactive
same,Potency,UISO,inactive
same,Potency,WaGa,inactive
same,Potency,C33A,inactive
same,Potency,CAOV3,inactive
same,Potency,CASKI,inactive
same,Potency,Es-2,inactive
same,Potency,HeLa,inactive
same,Potency,Hek293T,inactive
same,Potency,JEG-3,inactive
same,Potency,OV90,inactive
same,Potency,PA-1,inactive
same,Potency,SKOV3,inactive
same,Potency,Tov-21-G,inactive
same,Potency,Tov112D,inactive
same,"activity, negative = cell killing",[1]; [2],-27.2%
same,"activity, negative = cell killing",[1]; [3],15.8%
same,Potency,[1]; tumour line A,7.94 µM (active)
same,Potency,astro,inactive
CC(C)NNC(=O)c1ccncc1,Potency,MCC-26,inactive
same,Potency,MKL-1,inactive
same,Potency,MKL-2,inactive
same,outcome,NIH3T3,inactive
same,Potency,UISO,inactive
same,Potency,WaGa,inactive
same,Potency,C33A,inactive
same,Potency,CAOV3,inactive
same,Potency,CASKI,inactive
same,Potency,Es-2,inactive
same,Potency,HeLa,inactive
same,Potency,Hek293T,inactive
same,Potency,JEG-3,inactive
same,Potency,OV90,inactive
same,Potency,PA-1,inactive
same,Potency,SKOV3,inactive
same,Potency,Tov-21-G,inactive
same,Potency,Tov112D,inactive
same,"activity, negative = cell killing",[1]; [2],-11.9%
same,"activity, negative = cell killing",[1]; [4],-16.2%
same,"activity, negative = cell killing",[1]; [3],-23.6%
C[C@]12CCC(=O)C=C1CC[C@@H]1[C@@H]2C(=O)C[C@@]2(C)[C@H]1CC[C@]2(O)C(=O)CO,Potency,MCC-26,inactive
same,Potency,MKL-1,inactive
same,Potency,MKL-2,inactive
same,Potency,UISO,inactive
same,Potency,WaGa,inactive
same,Potency,C33A,inactive
same,Potency,CAOV3,inactive
same,Potency,CASKI,inactive
same,Potency,Es-2,inactive
same,Potency,HeLa,inactive
same,Potency,Hek293T,inactive
same,Potency,JEG-3,inactive
same,Potency,OV90,inactive
same,Potency,SKOV3,inactive
same,Potency,Tov-21-G,inactive
same,Potency,Tov112D,inactive
same,"activity, negative = cell killing",[1]; [2],-3.67%
same,"activity, negative = cell killing",[1]; [4],-5.79%
same,"activity, negative = cell killing",[1]; [5],-18.4%
same,"activity, negative = cell killing",[1]; [3],4.73%
same,Potency,astro,inactive
CC(C(=O)O)c1ccc(CC2CCCC2=O)cc1 (stereo not given),Potency,MCC-26,inactive
same,Potency,MKL-1,inactive
same,Potency,MKL-2,inactive
same,Potency,UISO,inactive
same,Potency,WaGa,inactive
same,Potency,C33A,inactive
same,Potency,CAOV3,inactive
same,Potency,CASKI,inactive
same,Potency,Es-2,inactive
same,Potency,HeLa,inactive
same,Potency,Hek293T,inactive
same,Potency,JEG-3,inactive
same,Potency,OV90,inactive
same,Potency,PA-1,inactive
same,Potency,SKOV3,inactive
same,Potency,Tov-21-G,inactive
same,Potency,Tov112D,inactive
same,"activity, negative = cell killing",[1]; [2],-3.22%
same,"activity, negative = cell killing",[1]; [4],4.21%
same,"activity, negative = cell killing",[1]; [5],-18.9%
same,"activity, negative = cell killing",[1]; [3],-19.4%
same,Potency,astro,inactive
CC1=NS(=O)(=O)c2cc(Cl)ccc2N1,Potency,MCC-26,inactive
same,Potency,MKL-1,inactive
same,Potency,MKL-2,inactive
same,outcome,NIH3T3,inactive
same,Potency,UISO,inactive
same,Potency,WaGa,inactive
same,Potency,C33A,inactive
same,Potency,CAOV3,inactive
same,Potency,CASKI,inactive
same,Potency,Es-2,inactive
same,Potency,HeLa,inactive
same,Potency,Hek293T,inactive
same,Potency,JEG-3,inactive
same,Potency,PA-1,inactive
same,Potency,Tov-21-G,inactive
same,Potency,Tov112D,inactive
same,"activity, negative = cell killing",[1]; [2],-1.9%
same,"activity, negative = cell killing",[1]; [4],2.33%
same,"activity, negative = cell killing",[1]; [5],-21.7%
same,"activity, negative = cell killing",[1]; [3],8.3%
same,Potency,astro,inactive
CCN1CCC[C@H]1CNC(=O)c1c(O)c(Cl)cc(Cl)c1OC,Potency,MCC-26,inactive
same,Potency,MKL-1,inactive
same,Potency,MKL-2,inactive
same,Potency,UISO,inactive
same,Potency,WaGa,inactive
same,Potency,C33A,inactive
same,Potency,CAOV3,inactive
same,Potency,CASKI,inactive
same,Potency,Es-2,inactive
same,Potency,HeLa,inactive
same,Potency,Hek293T,inactive
same,Potency,JEG-3,inactive
same,Potency,OV90,inactive
same,Potency,PA-1,inactive
same,Potency,Tov-21-G,inactive
same,Potency,Tov112D,inactive
same,"activity, negative = cell killing",[1]; [2],-11.9%
same,"activity, negative = cell killing",[1]; [4],3.21%
same,"activity, negative = cell killing",[1]; [3],9.16%
same,Potency,astro,inactive
CCO/C([O-])=N/c1c[n+](N2CCOCC2)no1,Potency,MCC-26,inactive
same,Potency,MKL-1,inactive
same,Potency,MKL-2,inactive
same,Potency,UISO,inactive
same,Potency,WaGa,inactive
same,Potency,C33A,inactive
same,Potency,CAOV3,inactive
same,Potency,CASKI,inactive
same,Potency,Es-2,inactive
same,Potency,HeLa,inactive
same,Potency,Hek293T,inactive
same,Potency,JEG-3,inactive
same,Potency,OV90,inactive
same,Potency,PA-1,inactive
same,Potency,SKOV3,inactive
same,Potency,Tov-21-G,inactive
same,Potency,Tov112D,inactive
same,"activity, negative = cell killing",[1]; [6],-6.76%
same,"activity, negative = cell killing",[1]; [7],-3.07%
same,"activity, negative = cell killing",[1]; [8],-1.62%
same,"activity, negative = cell killing",[1]; [9],-22.7%
same,Potency,astro,inactive
O=C(O)CP(=O)(O)O,Potency,MCC-26,inactive
same,Potency,MKL-1,inactive
same,Potency,MKL-2,inactive
same,outcome,NIH3T3,inactive
same,Potency,UISO,inactive
same,Potency,WaGa,inactive
same,Potency,C33A,inactive
same,Potency,CAOV3,inactive
same,Potency,CASKI,inactive
same,Potency,Es-2,inactive
same,Potency,HeLa,inactive
same,Potency,Hek293T,inactive
same,Potency,JEG-3,inactive
same,Potency,OV90,inactive
same,Potency,SKOV3,inactive
same,Potency,Tov-21-G,inactive
same,Potency,Tov112D,inactive
same,"activity, negative = cell killing",[1]; [2],-17.9%
same,"activity, negative = cell killing",[1]; [4],13.7%
same,"activity, negative = cell killing",[1]; [5],-25.2%
same,"activity, negative = cell killing",[1]; [3],-15.6%
same,Potency,astro,inactive
NC(=O)c1cn(Cc2c(F)cccc2F)nn1,Potency,MCC-26,inactive
same,Potency,MKL-1,inactive
same,Potency,MKL-2,inactive
same,Potency,UISO,inactive
same,Potency,WaGa,inactive
same,Potency,C33A,inactive
same,Potency,CAOV3,inactive
same,Potency,CASKI,inactive
same,Potency,Es-2,inactive
same,Potency,HeLa,inactive
same,Potency,Hek293T,inactive
same,Potency,JEG-3,inactive
same,Potency,OV90,inactive
same,Potency,PA-1,inactive
same,Potency,SKOV3,inactive
same,Potency,Tov-21-G,inactive
same,Potency,Tov112D,inactive
same,"activity, negative = cell killing",[1]; [2],-2.3%
same,"activity, negative = cell killing",[1]; [4],-3.04%
same,"activity, negative = cell killing",[1]; [5],-26.2%
same,"activity, negative = cell killing",[1]; [3],-19.6%
same,Potency,astro,inactive
CN(C)C/C=C(/c1ccc(Br)cc1)c1cccnc1,Potency,MCC-26,inactive
same,Potency,MKL-1,inactive
same,Potency,MKL-2,inactive
same,outcome,NIH3T3,inactive
same,Potency,UISO,inactive
same,Potency,WaGa,inactive
same,Potency,C33A,inactive
same,Potency,CAOV3,inactive
same,Potency,CASKI,inactive
same,Potency,HeLa,inactive
same,Potency,Hek293T,inactive
same,Potency,JEG-3,inactive
same,Potency,OV90,inactive
same,Potency,PA-1,inactive
same,Potency,SKOV3,inactive
same,Potency,Tov-21-G,inactive
same,Potency,Tov112D,inactive
same,"activity, negative = cell killing",[1]; [2],-23%
same,Potency,[1]; tumour line A,31.6 µM (active)
same,Potency,astro,inactive
CC(C)(Oc1ccc(CCNC(=O)c2ccc(Cl)cc2)cc1)C(=O)O,Potency,MCC-26,inactive
same,Potency,MKL-1,inactive
same,Potency,MKL-2,inactive
same,outcome,NIH3T3,inactive
same,Potency,UISO,inactive
same,Potency,WaGa,inactive
same,Potency,C33A,inactive
same,Potency,CAOV3,inactive
same,Potency,CASKI,inactive
same,Potency,Es-2,inactive
same,Potency,HeLa,inactive
same,Potency,Hek293T,inactive
same,Potency,JEG-3,inactive
same,Potency,OV90,inactive
same,Potency,PA-1,inactive
same,Potency,SKOV3,inactive
same,Potency,Tov-21-G,inactive
same,Potency,Tov112D,inactive
same,"activity, negative = cell killing",[1]; [6],15.6%
same,"activity, negative = cell killing",[1]; [7],-6.51%
same,"activity, negative = cell killing",[1]; [8],0.604%
same,"activity, negative = cell killing",[1]; [9],-25.9%
same,Potency,astro,inactive
